Growth data for 8 compounds are collected here from PubChem BioAssay (NCI).

About 83,000 compounds went through this panel and 20% of them were active in at least one assay; those are over-represented in the sample as a whole.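 Activity criterion: percent growth below 10, measured after cells in 96-well plates were exposed to a single compound concentration for 48 hours.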 Values without a mark were called inactive. Calls of active or inactive are those of the source.

Some test systems named below: DU-145 prostate; K-562 leukemia; MALME-3M melanoma; MDA-MB-231 breast; RXF 393 renal; SF-268 CNS; SF-295 CNS; SF-539 CNS; UACC-257 melanoma; HCT-15 colon; HT29 colon; SNB-75 CNS; SNB-19 CNS; U251 CNS; PC-3 prostate; SK-MEL-5 melanoma; UACC-62 melanoma; LOX IMVI melanoma; SK-MEL-28 melanoma.
Holding throughout (assay): NCI-60 one-dose screen, 48 h (100 = growth as untreated, 0 = no growth, -100 = all killed)
Holding throughout (conditions): 10 µM unless noted

Take `N#Cc1nc2c(S(=O)(=O)c3ccc(Cl)cc3)c(N)n(Nc3cccc(Cl)c3)c2nc1C#N`: the growth in the assay with DU-145 prostate is 16.2%; with K-562 leukemia, 25.9%; in the assay on MALME-3M melanoma, 25.3%; in the assay with MDA-MB-231 breast, 58.8%; in the assay with RXF 393 renal, 46.3%; with SF-268 CNS it was 53.8%. The growth was 48.9% in the assay on SF-295 CNS; 38.9% in the assay on SF-539 CNS; 47.9% in the assay on UACC-257 melanoma; 91.2% in the assay on HCT-15 colon; 69.5% in the assay on HT29 colon; 55.9% in the assay with SNB-75 CNS. Besides, the growth was 64.6% in the assay with SNB-19 CNS; 40% in the assay on U251 CNS; -56.8% (active) in the assay on PC-3 prostate; 42.8% in the assay with SK-MEL-5 melanoma; 49.2% in the assay with UACC-62 melanoma; 61.3% with LOX IMVI melanoma. Further, the growth with SK-MEL-28 melanoma is 26.1%.
As to `NC1=NCc2nc3ccccc3c(=O)n2C1`, the growth is 113% in the assay with DU-145 prostate; 87.3% with K-562 leukemia; 104% with MALME-3M melanoma; 85.7% in the assay on MDA-MB-231 breast; 91.4% in the assay with RXF 393 renal; 112% in the assay with SF-268 CNS. Moreover, the growth in the assay with SF-295 CNS was 96.1%; in the assay on SF-539 CNS, 107%; in the assay with UACC-257 melanoma, 95.1%; in the assay on HT29 colon, 103%; in the assay on SNB-75 CNS, 98.6%; with SNB-19 CNS, 106%. The growth in the assay on U251 CNS was 103%; in the assay with PC-3 prostate, 112%; in the assay on SK-MEL-5 melanoma, 107%; in the assay on UACC-62 melanoma, 92.3%; in the assay with LOX IMVI melanoma it was 99.3%; in the assay with SK-MEL-28 melanoma, 117%.
`Cn1c(I)c(C#C[Si](C)(C)C)c(=O)n(C(=O)c2ccccc2)c1=O`: the growth in the assay with DU-145 prostate is 0.184% (active); in the assay with K-562 leukemia, -95.2% (active); in the assay on MALME-3M melanoma, -10.3% (active); in the assay with MDA-MB-231 breast, 64.2%; in the assay with RXF 393 renal it was -81.5% (active); in the assay with SF-268 CNS it was -18% (active). Further, the growth in the assay on SF-295 CNS was 87.9%; in the assay on SF-539 CNS, 69.4%; with UACC-257 melanoma, -20.8% (active); in the assay on HCT-15 colon, 6.55% (active); in the assay on HT29 colon it was 1.95% (active); in the assay on SNB-75 CNS it was 52.2%. The growth in the assay with SNB-19 CNS was 95.8%; with U251 CNS it was 24.8%; in the assay with PC-3 prostate, -56.8% (active); with SK-MEL-5 melanoma, 55.1%; in the assay on UACC-62 melanoma it was 69.9%; with LOX IMVI melanoma, -90.4% (active). Besides, the growth in the assay with SK-MEL-28 melanoma was -65.6% (active).
As to `CN(C)CC1C(=O)O[C@H]2[C@H]1CC/C(COC(=O)c1cc3ccccc3[nH]1)=C\CC[C@@]1(C)O[C@@H]21` (some centres undefined), the growth with DU-145 prostate is -17.7% (active); in the assay on K-562 leukemia, -11.4% (active); in the assay with MALME-3M melanoma, -44.2% (active); in the assay on MDA-MB-231 breast, -41.2% (active); with RXF 393 renal, -72.2% (active); with SF-268 CNS it was -59.7% (active). Besides, the growth was 32.4% in the assay on SF-295 CNS; -37.7% (active) in the assay with SF-539 CNS; -86% (active) in the assay with UACC-257 melanoma; -57.9% (active) in the assay with HCT-15 colon; -75.7% (active) in the assay on HT29 colon; -59.6% (active) with SNB-75 CNS. Besides, the growth in the assay with SNB-19 CNS was 49.5%; in the assay on U251 CNS it was -60.9% (active); in the assay on PC-3 prostate, -23.7% (active); with SK-MEL-5 melanoma, -98.6% (active); with UACC-62 melanoma it was -52% (active); in the assay on LOX IMVI melanoma, -92.7% (active). The growth in the assay with SK-MEL-28 melanoma was -59.1% (active).
With `CCCCn1c(=O)c2c(nc3n2CCCN3CCc2ccc(OCC(=O)NCCN(CC)CC)cc2)n(CCCC)c1=O`, the growth in the assay with DU-145 prostate is 66.1%; in the assay with K-562 leukemia, -6.6% (active); with MALME-3M melanoma, -52.9% (active); in the assay with MDA-MB-231 breast it was 14.4%; with RXF 393 renal it was 47.2%; with SF-268 CNS, 63.2%. Besides, the growth was -22.3% (active) in the assay on SF-295 CNS; 54.7% in the assay with SF-539 CNS; -39% (active) with UACC-257 melanoma; 1.38% (active) in the assay on HCT-15 colon; 5.96% (active) in the assay with HT29 colon; 44.6% with SNB-75 CNS. Moreover, the growth was 65.3% with SNB-19 CNS; 24.6% in the assay on U251 CNS; 47.7% in the assay on PC-3 prostate; 28.3% in the assay on SK-MEL-5 melanoma; 20.7% with UACC-62 melanoma; 11% in the assay with LOX IMVI melanoma. For the same compound, the growth with SK-MEL-28 melanoma is -36.4% (active).
For the compound `CC1OC(O[C@H]2/C=C/C=C/C=C/C=C/C=C/C=C/C=C/[C@H](C)[C@@H](O)[C@@H](C)[C@H](C)OC(=O)CC(O)CC(O)CCC(O)C(O)CC(O)C[C@]3(O)C[C@H](O)C(C(=O)O)C(C2)O3)C(O)[C@H](N)C1O` (some centres undefined), the growth was -29.9% (active) in the assay with DU-145 prostate; 91.8% in the assay on K-562 leukemia; -66% (active) in the assay on MALME-3M melanoma; 58.7% in the assay on MDA-MB-231 breast; -64.4% (active) with RXF 393 renal; -70.4% (active) in the assay with SF-268 CNS. Besides, the growth in the assay with SF-295 CNS was 65%; in the assay with SF-539 CNS, 17.2%; with UACC-257 melanoma, -76% (active); in the assay on HCT-15 colon it was 76.7%; in the assay on HT29 colon, 36.8%; in the assay on SNB-75 CNS, 57.8%. The growth in the assay with SNB-19 CNS is 40.2%; in the assay on U251 CNS, -57.1% (active); in the assay with PC-3 prostate, -54.6% (active); in the assay on UACC-62 melanoma it was -13% (active); in the assay with LOX IMVI melanoma, -12% (active); in the assay with SK-MEL-28 melanoma, -65.8% (active).
Take `O=C(/C=C/c1ccc(Cl)nc1)c1ccc(Cl)cc1Cl`: the growth was 108% with DU-145 prostate; 7.65% (active) with K-562 leukemia; 105% with MALME-3M melanoma; 107% with MDA-MB-231 breast; 104% in the assay with RXF 393 renal; 102% in the assay with SF-268 CNS. Moreover, the growth is 91.1% with SF-295 CNS; 107% in the assay with SF-539 CNS; 94.5% with UACC-257 melanoma; 75.8% in the assay with HT29 colon; 108% with SNB-75 CNS; 88.3% with SNB-19 CNS. The growth in the assay on U251 CNS was 64%; with PC-3 prostate it was 101%; in the assay on SK-MEL-5 melanoma it was 99.5%; with UACC-62 melanoma, 97.2%; with LOX IMVI melanoma, 6.52% (active); with SK-MEL-28 melanoma, 101%.
In the case of `N#Cc1c(N)nc2c(C#N)c(NC(=O)c3ccccc3)nn2c1-c1ccccc1`, the growth in the assay on DU-145 prostate was 102%; in the assay on K-562 leukemia, 73.1%; in the assay on MALME-3M melanoma it was 102%; in the assay with MDA-MB-231 breast it was 84.3%; with RXF 393 renal, 83.5%; in the assay on SF-268 CNS it was 86.2%. In addition, the growth is 90% in the assay with SF-295 CNS; 94.2% in the assay on SF-539 CNS; 105% in the assay on UACC-257 melanoma; 81.2% in the assay on HCT-15 colon; 99% with HT29 colon; 83% with SNB-75 CNS. Also, the growth with SNB-19 CNS was 89.6%; in the assay on U251 CNS, 106%; in the assay on PC-3 prostate it was 75.7%; in the assay on SK-MEL-5 melanoma, 78.4%; in the assay with UACC-62 melanoma, 91.2%; in the assay with LOX IMVI melanoma, 86.3%. Also, the growth in the assay with SK-MEL-28 melanoma was 103%.
